From PubChem BioAssay
Most compounds without a hit are left out; they make up all but 3% or so of the library.
SNCA expr inh: Primary qHTS assay for inhibitors of alpha-synuclein gene (SNCA) expression; HEK-293 SNCA-luciferase knock-in, luminescence, 24 h; Potency, µM (highest dose often 57.2 µM), actives largely listed as inhibitors; hit rate 0.17% among 140,000; AID 1671194, 2021; also: nearly all actives have a fitted effect of over 45% in size
KDM5B inh: Primary screen for KDM5B Histone Demethylases FDH-coupled qHTS; Lysine-specific demethylase 5B (Homo sapiens), Q9UGL1; KDM5B demethylase, FDH-coupled NADH fluorescence (FDH is formaldehyde dehydrogenase); Potency, µM (titrated, usually from 57.7 µM), hits mostly inhibitors; hit rate 2.6% among 220,000; also: nearly all actives have a fitted effect of over 70% in size
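Compound dilutions met 200 nM (final) KDM5BΔAP for 10 min at room temperature before substrate addition. The substrate mix held 12.5 µM H3K4me3 with cofactors 25 µM α-ketoglutarate and 50 µM Fe²⁺. NADH signal gain over 30 min defined activity.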
IP6K1 inhibitor: Primary qHTS assay for small molecule inhibitors of Inositol hexaphosphate kinase 1 (IP6K1). activity change, % (series mostly up to about 58 µM). hit rate 0.81% among 140,000. IP6K1 kinase, ADP-Glo luminescence, 2 h; stronger effect = lower value. AID 1645851, 2021. Inositol hexakisphosphate kinase 1 (Homo sapiens), Q92551; in the data active = activity change below about -25%
Target sequence (Q92551 whole entry, looked up): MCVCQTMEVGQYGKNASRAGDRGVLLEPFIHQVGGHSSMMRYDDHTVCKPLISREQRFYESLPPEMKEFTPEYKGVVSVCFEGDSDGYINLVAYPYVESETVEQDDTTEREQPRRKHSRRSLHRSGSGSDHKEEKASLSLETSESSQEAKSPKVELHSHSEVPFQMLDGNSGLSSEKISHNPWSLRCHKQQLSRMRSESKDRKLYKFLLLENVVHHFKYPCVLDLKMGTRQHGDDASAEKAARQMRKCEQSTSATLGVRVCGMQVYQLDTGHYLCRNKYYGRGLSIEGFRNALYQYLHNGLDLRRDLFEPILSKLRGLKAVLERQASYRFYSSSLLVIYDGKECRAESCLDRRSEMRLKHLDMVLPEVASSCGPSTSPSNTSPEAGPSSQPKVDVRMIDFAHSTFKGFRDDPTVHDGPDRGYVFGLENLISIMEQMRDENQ
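ADP-Glo luminescence measures ADP made by human IP6K1 during a 2 h RT reaction with ATP/IP6 (mix at 1.3 mM/130 uM); top library doses 57.5 and 19.1 uM final.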
SNCA viab count: GF-AFC viability counterscreen for inhibitors of alpha-synuclein gene (SNCA) expression; Potency, µM (titrated, usually from 57.1 µM), most hits filed as cytotoxic; HEK-293-SNCA-luc viability, GF-AFC fluorescence, 24 h; hit rate 0.12% among 150,000; also: nearly all actives have a fitted effect of over 30% in size
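HEK-293-SNCA-luc cells (1500/well) plated 24 h, then exposed 24 h to a dilution series; GF-AFC added 30 min at 37C, fluorescence 405/540 nm; normalised to medium-only and DMSO wells, Hill fit.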
Each line names hits and unclear results; the compound was inactive in the other large screens; ! = not active in a repeat. Unless noted, calls follow the shape of the dose curve; as a rule, active = well fitted curve in the direction sought with a large enough effect; inconclusive = small, poorly fitted or top-dose-only effect, or another doubt; inactive = no such curve, though single readings can be large; an effect the other way counts as inactive or inconclusive.

COc1cc(NS(=O)(=O)c2ccc(-c3cnc(C4CC4)o3)cc2)cc(OC)c1	none (no result: SNCA expr inh, IP6K1 inhibitor, SNCA viab count)
COc1ncccc1-c1cnc2[nH]cc(CC(=O)Nc3ccccc3)c2c1	KDM5B inh 35µM, SNCA viab count inconclusive
Cc1cn2nc(C(=O)NC3CCCCC3)cc2c(N2CCCC2)n1	KDM5B inh 28.2µM
O=C(CSc1nnc(N2CCOCC2)n1-c1cccc(F)c1)Nc1ccc2c(c1)OCCO2	none (no result: SNCA expr inh, IP6K1 inhibitor, SNCA viab count)
COc1ccccc1CC(=O)N1CCc2c(nc3cc[nH]n3c2=O)C1	KDM5B inh 28µM
COc1ccc(C(=O)N[C@H]2CO[C@H]3[C@@H]2OC[C@@H]3n2nnnc2Oc2ccc3c(c2)OCO3)cc1	SNCA expr inh inconclusive, KDM5B inh 35µM
CC(=O)N1CCN(C(=O)c2nc(N)nc3c2CCCC3)CC(O)C1 (stereo not drawn)	KDM5B inh 25.1µM
Cc1nn(-c2ccccc2)c2c1C(C1CC1)N(CC1CN(C(=O)c3ccc(Cl)nc3)C1)C2=O (stereo not drawn)	none (no result: SNCA expr inh, KDM5B inh, SNCA viab count)
O=C(CCS(=O)(=O)c1nc(-c2cccs2)cc(C(F)(F)F)n1)Nc1ccc(F)c(Cl)c1	SNCA expr inh inconclusive, KDM5B inh inconclusive, SNCA viab count inconclusive
CCn1nc(C(=O)NC(C)(C)C)c2ccccc2c1=O	none (no result: SNCA expr inh, IP6K1 inhibitor, SNCA viab count)
CC1(CCCCc2ccccc2)COc2ccc(C(=O)NCCc3cnc[nH]3)cc2N1 (stereo not drawn)	KDM5B inh 31.6µM
O=C(Nc1ccc(-c2nnc3n2CCCC3)cc1)C1CCCC1	none
COc1ccc([C@@H]2CN(c3ncccc3C#N)C[C@H]2NC(C)=O)cc1	KDM5B inh 28µM
COCc1ccc(C(=O)N[C@@H]2COCC[C@@H]2OCc2c(C)noc2C)o1	none
C[S+](=O)([O-])c1ccc(-c2nc(C(=O)N3CCCC3)n3ccncc23)cc1	SNCA expr inh inconclusive, KDM5B inh inconclusive, SNCA viab count inconclusive
O=C1[C@H]2CN(Cc3ccc(F)c(Cl)c3)C[C@H]2C(=O)N1CCc1ccccc1	KDM5B inh 13µM
CNC(=O)C1(C)CN(Cc2ccccc2)Cc2ccc(N3CCOCC3)nc21 (stereo not drawn)	KDM5B inh 35.5µM
Cc1ccc(-c2nc3cnccn3c2NCCC(=O)N(C)C)cc1	KDM5B inh 28µM, SNCA viab count inconclusive
Cc1ccc(-c2cc3c(=O)n(CCNC(=O)c4ccc5cc[nH]c5c4)ccn3n2)cc1C	KDM5B inh 35.5µM
CC(C)C(NS(=O)(=O)Cc1ccc(F)cc1)c1cccs1 (stereo not drawn)	none (no result: SNCA expr inh, IP6K1 inhibitor, SNCA viab count)
O=C(NC1CCCc2c1[nH]c1ccccc21)c1ccccc1 (stereo not drawn)	KDM5B inh inconclusive
CN(C)c1ccc(CN2CCC[C@H]2c2nc(-c3ccnc(N4CCC(C(N)=O)CC4)c3)no2)cc1	KDM5B inh inconclusive
Cc1cccc(OCC(O)CN(Cc2ccccc2)Cc2ccccc2)c1 (stereo not drawn)	none (no result: SNCA expr inh, IP6K1 inhibitor, SNCA viab count)
COc1cc(Cl)ccc1C(=O)N[C@@H]1CN(c2ncccn2)C[C@H]1CN(C)C	KDM5B inh 28µM
O=C(c1cc(-c2ccccc2)n[nH]1)N1CCc2c(nc3cc[nH]n3c2=O)C1	KDM5B inh 22µM
Cn1ccc2c(C(=O)NCc3cccnc3)nc(-c3cccc(N4CCOCC4)c3)cc21	none
CCC1(CC)NC(=O)N(Cc2coc(-c3ccc(Cl)cc3)n2)C1=O	none (no result: SNCA expr inh, IP6K1 inhibitor, SNCA viab count)
COc1ccccc1CC(=O)N1CCC(Cc2nc(-c3ccc(F)cc3)no2)CC1	SNCA expr inh inconclusive
O=C(N[C@H]1CCN2C(=O)N(c3cccc4nsnc34)C(=O)[C@@H]2C1)c1ccnc(Cl)c1	KDM5B inh 28µM
Cc1noc(-c2ccc3c(c2)OCO3)c1C(=O)NCCSCc1ccco1	KDM5B inh inconclusive
O=C(c1cc(-c2ccc(F)cc2)nc2ccccc12)N1CCC(Cc2nncn2CC2CC2)CC1	KDM5B inh 28µM
O=C(NCC(O)CO)c1ccncc1Nc1ccc(I)cc1F (stereo not drawn)	none (no result: SNCA expr inh, KDM5B inh)
COc1ccc(S(=O)(=O)N2CCc3nc4cc[nH]n4c(=O)c3C2)cc1Cl	KDM5B inh 25µM
Cc1cc(S(=O)(=O)c2cc3ccccc3oc2=O)ccc1F	none (no result: SNCA expr inh, IP6K1 inhibitor, SNCA viab count)
Cc1ccc(NC(=O)c2ccc(CN3CC[C@H](N(C)C)C3)c(C(F)(F)F)c2)cc1Nc1nccc(-c2cncnc2)n1	none (no result: SNCA expr inh, KDM5B inh)
CCS(=O)(=O)Nc1ccc(C(=O)N2CCN(C(C)=O)CC(O)C2)cc1 (stereo not drawn)	none
CCn1ccc(C(=O)N2CCC3(CC2)c2[nH]c4ccccc4c2CCN3C)n1	KDM5B inh 28.2µM
COc1ccc(C2(C(=O)N[C@@H]3CN(c4ncccn4)C[C@H]3CN(C)C)CC2)cc1	KDM5B inh 28µM
Cn1ccc(NC(=O)C2(C)CN(Cc3ccccc3)Cc3ccc(N4CCOCC4)nc32)n1 (stereo not drawn)	KDM5B inh 11.2µM
O=C(O)C(c1c[nH]c2cc(F)ccc12)N1CCN(CCNc2cc(=O)oc3ccccc23)CC1 (stereo not drawn)	none (no result: SNCA expr inh, IP6K1 inhibitor, SNCA viab count)
COc1ccc(-c2cc(C(=O)N3CCN(c4ncccn4)CC3)c3cnn(C)c3n2)cc1	none (no result: SNCA expr inh, KDM5B inh, SNCA viab count)
O=C(N[C@H]1CC[C@H](Nc2nccc(-c3cccnc3)n2)C1)c1ccc(O)cc1	KDM5B inh 20µM
O=C1Nc2ccc(-c3ccc4c(c3)OCO4)cc2C(=O)N2C[C@@H](NS(=O)(=O)c3ccc(F)cc3)C[C@@H]12	KDM5B inh 31.6µM
Cc1ccccc1C(=O)N1CCCC2(C1)Nc1cccnc1NC2=NC1CCCC1 (stereo not drawn)	KDM5B inh 16µM
COc1ccc(-c2nccn3cc(C(=O)NCc4cccnc4)nc23)cc1	KDM5B inh 20µM
COc1cccc(-c2noc(-c3ccc(N4CCCC(CO)C4)nc3)n2)c1OC (stereo not drawn)	KDM5B inh 31.6µM
COCCNC(=O)c1ccc2c(c1)N(C)C(CC(=O)NCc1ccncc1)CO2 (stereo not drawn)	KDM5B inh inconclusive
CNC(=O)c1cccc2c(C)nnn12	KDM5B inh 32µM
CCOCCCNC(=O)C1CCCCN1Cc1ccc(-c2ccccc2OC)cc1 (stereo not drawn)	none (no result: SNCA expr inh, KDM5B inh, SNCA viab count)
Cn1nccc1C(=O)NCC1Cn2cccc2CN1Cc1ccccc1 (stereo not drawn)	KDM5B inh 22µM
CCCCn1c(=O)[nH]c(=O)c2c1nc(CCC(N)=O)n2CC(C)C	none (no result: SNCA expr inh, IP6K1 inhibitor, SNCA viab count)
C1CNC(c2nc(CCOCC3CCOCC3)no2)C1 (stereo not drawn)	none
CC(C)c1noc(-c2cccn3c(CNC(=O)c4cccc(F)c4)nnc23)n1	KDM5B inh 25.1µM
CC(C)(Oc1nn(CCN2CCOCC2)c2ccccc12)C(=O)NCCc1ccccc1	SNCA expr inh inconclusive
O=C(N[C@H]1CCN2C(=O)c3cc(-c4ccsc4)ccc3NC(=O)[C@@H]2C1)c1cccs1	KDM5B inh 22µM
Cn1cc(-c2cc(=O)c3ccnc(NCc4ccc(F)cc4)c3o2)cn1	KDM5B inh 31.6µM
